Screens as filed in PubChem BioAssay.
rCAG binder – molecules binding r(CAG) RNA repeats. r(CAG) RNA repeat, TO-PRO-1 dye displacement fluorescence. inhibition, % at 3 µM. actives 1.3% (n = 370,000);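 active means inhibition above the plate cutoff, the mean of all test compounds on that plate plus 3 SD, cut at about 35% in these data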;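 further: 0% = DMSO alone and 100% = 100 µM mitoxantrone as full dye displacement; higher means more dye released from RNA so lower well fluorescence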
MBD2 inh – inhibitors of human MBD2 binding to methylated oligonucleotide; Q9UBB5; TR-FRET; inhibition, % at 4.4 µM; actives 0.31% (n = 370,000); AID 686964; in the data active means inhibition above about 13%
ABHD5-PLIN5 inh – blocks binding of human ABHD5 to perilipin-5. actives 0.78% (n = 360,000). AID 602281. inhibition, % at 4 µM. Split G. princeps luciferase complementation, luminescence, 4 h;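 active means inhibition above the mean inhibition across every tested compound plus 3 SD, cut at about 22% in these data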;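 further: 0% = DMSO only wells and the 100% control is not disclosed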
UHRF1 MBD2 ctr – human UHRF1 methylated DNA binding inhibitors. Q96T88. UHRF1 binding to methylated oligo, TR-FRET. inhibition, % at 4.4 µM. actives 0.75% (n = 370,000); in the data active means inhibition above about 21%;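 further: UHRF1 SRA domain binding a hemimethylated CpG hairpin DNA probe; 0% = median of test compound wells and 100% = reference inhibitor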
Target sequence (Q96T88 whole entry, looked up, the tested form may be a part): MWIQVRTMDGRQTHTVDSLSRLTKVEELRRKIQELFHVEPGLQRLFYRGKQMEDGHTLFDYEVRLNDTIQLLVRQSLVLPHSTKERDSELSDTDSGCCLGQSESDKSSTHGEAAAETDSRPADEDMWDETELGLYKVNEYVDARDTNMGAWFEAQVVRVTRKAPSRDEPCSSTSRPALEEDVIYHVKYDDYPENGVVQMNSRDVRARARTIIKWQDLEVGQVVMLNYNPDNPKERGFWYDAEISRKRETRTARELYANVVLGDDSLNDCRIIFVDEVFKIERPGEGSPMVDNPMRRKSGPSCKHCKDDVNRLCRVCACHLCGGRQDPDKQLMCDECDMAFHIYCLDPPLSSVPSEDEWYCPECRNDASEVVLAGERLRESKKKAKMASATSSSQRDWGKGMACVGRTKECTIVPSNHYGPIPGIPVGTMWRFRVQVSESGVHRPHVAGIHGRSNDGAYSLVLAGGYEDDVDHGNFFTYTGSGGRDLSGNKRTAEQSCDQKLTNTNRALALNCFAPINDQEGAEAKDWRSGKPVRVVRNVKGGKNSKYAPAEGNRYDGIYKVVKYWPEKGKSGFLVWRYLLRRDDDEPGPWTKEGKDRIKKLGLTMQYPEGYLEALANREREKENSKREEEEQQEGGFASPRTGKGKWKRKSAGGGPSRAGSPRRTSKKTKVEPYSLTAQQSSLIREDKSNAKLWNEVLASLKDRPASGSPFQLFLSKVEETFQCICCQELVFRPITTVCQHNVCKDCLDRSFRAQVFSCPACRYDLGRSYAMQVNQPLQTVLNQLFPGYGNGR
LEDGF integ inh – blocks HIV-1 LEDGF/p75-dependent DNA integration | TR-FRET IN-LEDGF/p75 DNA integration, Eu/Cy5 | actives 0.64% (n = 370,000) | inhibition, % at 3.7 µM;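 active means inhibition above the screen-wide mean plus 3 SD, cut at about 13% in these data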;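 further: signal is the Cy5 over europium emission ratio at 671 and 618 nm; 0% = plate median of compound wells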
PRMT1 FP inh – blocks human protein arginine methyltransferase 1; Q99873; inhibition, % at 2.79 µM; AID 652257; recombinant PRMT1, activity-based probe fluorescence polarization; actives 1.3% (n = 370,000);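 active means inhibition above about 21% made by adding two undisclosed values, limit read from the data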
rCAG binder conf – r(CAG) RNA repeat binding, confirmation; shares compounds with rCAG binder; TO-PRO-1 dye displacement fluorescence; inhibition, % at 3 µM; actives 70% (n = 4,300);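 active means inhibition above a per-plate cutoff, the mean inhibition of sample wells plus 3 SD, cut at about 35% in these data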;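 further: loss of TO-PRO-1 fluorescence as compound displaces dye from 1x1 AA loop RNA; 0% = DMSO only wells and 100% = 100 µM mitoxantrone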
dCAG dye counter – counter-screen for rCAG RNA binders: DNA CAG dye complex inhibitors | shares compounds with rCAG binder | d(CAG) DNA oligo TO-PRO-1 dye displacement, fluorescence | inhibition, % at 3 µM | actives 94% (n = 4,300) | AID 652068;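 active means inhibition above its plate's cutoff, the mean test-well inhibition plus 3 SD, cut at about 4.8% in these data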;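 further: 0% = DNA dye mix with DMSO and 100% = 100 µM mitoxantrone; hits displace the dye from DNA and so lower well fluorescence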
* hit, by the source's call; nt = not tested or not shown. The list is not random: actives were taken first. Their share in the collection is about 4.1%.

SMILES | rCAG binder | MBD2 inh | ABHD5-PLIN5 inh | UHRF1 MBD2 ctr | LEDGF integ inh | PRMT1 FP inh | rCAG binder conf | dCAG dye counter
COc1cc(NC(=O)c2ccc(NS(=O)(=O)c3c(C)noc3C)cc2)cc(OC)c1 | 17.8 | 3.8 | -3.0 | -1.9 | 1.2 | -1.0 | nt | nt
CCCCCCCCNS(=O)(=O)/C=C/c1ccc(OC)cc1CNC(=O)OC(C)(C)C | -0.7 | -2.3 | nt | -3.8 | -5.4 | -1.5 | nt | nt
CC12CCC(C/C1=N\N=C1\NC(=O)/C(=C\c3cccc(Br)c3)S1)C2(C)C (configuration not stated) | 49.7* | -1.5 | -12.7 | -0.7 | -2.5 | -1.5 | 59.8* | 27.7*
COc1ccccc1-n1c(C)cc(/C=C2/C(=N)N3C(=NC2=O)SN=C3S(C)(=O)=O)c1C | 79.7* | 7.5 | 3.4 | 2.3 | -2.9 | -0.8 | 77.3* | 42.4*
CC(C)c1cc(C(=O)O)c2ccccc2n1 | 39.9* | -0.9 | 1.9 | 1.1 | 0.2 | 4.9 | -0.5 | -0.7
Cc1cc(OCc2nn[nH]n2)c2c(C)c(Cc3ccccc3)c(=O)oc2c1 | 49.7* | -0.8 | -1.3 | -2.5 | 4.5 | -0.7 | 50.3* | 12.7*
CCOC(=O)c1cnc2ccccc2c1NCCO | 0.4 | 3.1 | 8.7 | -2.3 | 1.5 | -1.4 | nt | nt
O=C(O)c1cccc(N/N=C/C2=C(Cl)c3cc(Cl)ccc3SC2)c1 | 34.8* | -2.1 | -2.0 | 3.8 | 4.3 | 14.9 | 80.0* | 49.8*
Cc1sc(NC(=O)C2CCCO2)c(C(N)=O)c1C (configuration not stated) | 41.7* | -1.6 | 0.0 | 5.1 | 4.7 | 10.6 | 12.3 | 3.0
CC(=O)Nc1ccc(S(=O)(=O)N(C)c2ccccc2)cc1 | 9.5 | -0.1 | -1.5 | -0.2 | -3.9 | -2.0 | nt | nt
O=C(NCc1ccco1)C1CCCN(S(=O)(=O)c2cccs2)C1 (configuration not stated) | 3.7 | 0.1 | nt | 4.0 | 3.7 | -8.5 | nt | nt
O=C(Nc1ccccc1O)c1c(O)c2c([nH]c1=O)CCCC2 | 44.3* | 0.5 | -7.2 | -2.1 | 0.8 | 0.0 | 40.5* | 26.9*
Cc1ccccc1N1CCN(C2CCCN(C(=O)CN3CCCC3=O)C2)CC1 (configuration not stated) | -9.5 | 2.8 | 5.6 | 1.3 | 0.1 | -0.8 | nt | nt
Cc1ccccc1S(=O)(=O)N1[C@@H](c2ccc(Cl)cc2)C(C(=O)O)=CC[C@H]1c1ccc(Cl)cc1 | 79.9* | -1.2 | 3.7 | -1.8 | 6.9 | -1.3 | 79.6* | 39.9*
NNC(=O)c1cc2ccccc2cc1O | 40.8* | 4.7 | -0.9 | 1.4 | 2.5 | 1.6 | 4.6 | 3.9
Cc1cc(NS(=O)(=O)c2ccc(NC(=O)/C=C/c3ccc(Br)cc3)cc2)no1 | 68.1* | 0.4 | -3.2 | -0.3 | -0.6 | -1.1 | 61.5* | 28.7*
Cc1noc(C)c1S(=O)(=O)Nc1ccc(C(=O)Nc2ccc(OC(F)(F)F)cc2)cc1 | 38.9* | 2.6 | -9.4 | 2.1 | -2.3 | 1.7 | 28.5 | 4.7*
Cc1ccccc1S(=O)(=O)N1CCCc2nc(-c3ccc(F)cc3)ccc21 | 2.4 | 4.5 | nt | -1.0 | -1.4 | -2.9 | nt | nt
CN(Cc1ccc(F)cc1)S(=O)(=O)c1nnc(NC(=O)c2ccccc2Br)s1 | 68.0* | 2.5 | -8.3 | 0.4 | -8.8 | 1.4 | 48.2* | 14.2*
CC(C)c1ccc(NC(=O)Nc2nc(C(C)N)cs2)cc1 (configuration not stated) | 33.1 | -2.2 | 2.0 | -0.4 | 0.2 | -2.5 | nt | nt
C=CCn1c(SCc2ccc(Br)cc2F)nc2cc(C(=O)O)ccc2c1=O | 56.7* | -4.2 | -0.1 | -0.1 | 2.3 | 1.1 | 60.5* | 21.9*
COc1ccc2c(c1)CN1CN(CC(C)C)S(=O)(=O)CC21 (configuration not stated) | 1.7 | 1.1 | nt | -5.0 | 3.1 | -3.2 | nt | nt
O=C(NCc1ccccc1)[C@@H]1CCCN1C(=O)[C@H]1CCCN1C(=O)C1CCCCC1 | 0.2 | 2.9 | nt | -1.1 | 3.5 | -0.4 | nt | nt
CN(C)[C@H]1CCN(c2cccc3c2S(=O)(=O)N2CC[C@@H](C2)O3)C1 | 1.1 | -4.8 | nt | 0.1 | 5.0 | 0.5 | nt | nt
CC[C@@H](C)[C@H](NC(=O)Cc1c(C)c2cc3c(C)c(C)oc3c(C)c2oc1=O)C(=O)O | 37.1* | -8.8 | 6.1 | -3.3 | -3.1 | -1.3 | 33.9 | 7.1*
SMILES | rCAG binder | MBD2 inh | ABHD5-PLIN5 inh | UHRF1 MBD2 ctr | LEDGF integ inh | PRMT1 FP inh | rCAG binder conf | dCAG dye counter
Cc1ccc(S(=O)(=O)NCC2(c3ccccc3)CCN(C)CC2)cc1 | -0.6 | 6.4 | 0.0 | 2.4 | 3.4 | -1.6 | nt | nt
CCOC(=O)c1c(N2C(=O)Nc3ccccc3N2O)sc2c1CCCC2 | 37.7* | 0.6 | 4.6 | -3.9 | 3.8 | -0.2 | 30.4 | 6.7*
CCOC(=O)c1c(NS(=O)(=O)c2cccc(OC)c2)sc2c1CCC2 | 59.9* | 2.1 | -15.0 | -0.8 | -1.0 | 8.0 | 68.6* | 22.7*
CCOc1cc(C(N)=O)cc(Cl)c1OCc1ccccc1 | -2.6 | 0.5 | 4.0 | -0.1 | 0.2 | -5.7 | nt | nt
CCOc1ncccc1C(=O)Nc1ccc(F)c(F)c1 | -4.2 | -2.9 | 4.3 | -2.0 | 1.4 | -5.8 | nt | nt
CCCCCCCCN1C(=O)[C@@H](CC(=O)NCc2cccc(C(F)(F)F)c2)C[C@@]2(C(=O)OC)C1=C[C@H](COCc1ccccc1)O[C@@H]2C | 5.3 | 1.4 | nt | 0.2 | 7.5 | -2.7 | nt | nt
CCN(CC)c1ccc(C(=C2C=CC(=[N+](CC)CC)C=C2)c2ccc(S(=O)(=O)O)cc2S(=O)(=O)[O-])cc1 | 45.5* | -23.1 | -1.6 | -14.9 | -10.6 | 4.9 | 58.1* | 17.6*
COc1cc(/C=C/c2ccc3cccc(O)c3n2)c(Br)cc1O | 47.6* | -8.2 | -9.0 | -2.2 | -0.3 | 2.5 | 44.6* | 21.2*
CCCOc1cccc(-c2cc(C(=O)NNC(=S)NCC)c3ccccc3n2)c1 | 57.6* | 6.9 | -14.8 | -3.0 | -5.0 | -5.7 | 56.0* | 19.7*
CC(/C=C1\SC(=S)N(NC(=O)c2ccncc2)C1=O)=C\c1ccccc1 | 42.4* | -4.5 | 2.6 | -2.3 | -2.5 | -1.0 | 30.8 | 9.3*
